# Many of the other results were omitted from the sample, so hits are more common in it than they were.
# CHX counter: Cycloheximide Counterscreen for Small Molecule Inhibitors of Shiga Toxin | cell reporter, cycloheximide protein synthesis inhibition counterscreen | max response, % | actives 12% (n = 300,000); in the data active means max response mostly above about 13%, no sharp cut-off; inactive means mostly below about 14%; further: read at 38.3 µM for the half of the compounds with a filed dose; 0% is about no effect
# FBPA Giardia inh: qHTS Assay for Inhibitors of Fructose-1,6-bisphosphate Aldolase from Giardia Lamblia. A8B2U2. purified Giardia FBPA. Potency, µM (highest dose often 59.6 µM), for the others: top-dose activity, negative = inhibition, hits mostly inhibitors. actives 0.71% (n = 290,000); further: potency means the concentration at half of the fitted maximal effect; on the % scale 0 is the no-effect control and ±100 the full control effect; nearly all actives have a fitted effect of over 55% in size
# Target sequence (A8B2U2 whole entry, looked up): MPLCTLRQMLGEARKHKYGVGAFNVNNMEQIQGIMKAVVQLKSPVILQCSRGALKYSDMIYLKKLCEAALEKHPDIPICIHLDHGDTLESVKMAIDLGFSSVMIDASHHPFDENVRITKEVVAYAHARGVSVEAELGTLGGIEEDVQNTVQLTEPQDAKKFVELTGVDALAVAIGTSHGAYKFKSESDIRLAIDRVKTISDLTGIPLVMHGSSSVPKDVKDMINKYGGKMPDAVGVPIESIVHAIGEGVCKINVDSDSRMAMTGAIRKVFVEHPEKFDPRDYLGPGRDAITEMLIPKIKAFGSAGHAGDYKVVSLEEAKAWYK
#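 Giardia FBPA (40 nM reagent) was preincubated 10 min at RT with compound (up to 57.5 uM final), then substrate plus GAPDH/TPI/NAD/arsenate coupling system with diaphorase/resazurin was added; resorufin fluorescence (525/598 nm) was read after 20 min.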
# Shiga inhibitor: A qHTS for Small Molecule Inhibitors of Shiga Toxin | Vero cells, Shiga toxin protein synthesis inhibition reporter | actives 9.2% (n = 290,000) | inhibition, % at 38.7 µM; in the data active means inhibition mostly above about 28%, no sharp cut-off; inactive means mostly below about 43%; further: 0% is about no effect
# TbPYK inhibitor: qHTS of Trypanosoma Brucei Inhibitors | pyruvate kinase (Trypanosoma brucei), Q57TT1 | TbPYK enzyme, Kinase-Glo Plus ATP luminescence, 45 min | Potency, µM (doses to about 76.8 µM), inactives show at the highest dose activity, negative = inhibition, hits mostly inhibitors | actives 0.12% (n = 410,000) | AID 624173, 2012; further: potency means the concentration at half of the fitted maximal effect; on the % scale 0 is the no-effect control and ±100 the full control effect; nearly all actives have a fitted effect of over 50% in size
#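 In this concentration-response screen, enzyme-free wells defined baseline while DMSO plates tracked drift. Each reaction combined TbPYK, substrate, compound and 130 uM ADP for 45 min at room temperature. Kinase-Glo Plus luminescence gave the signal.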
# RE007 growth inh: qHTS Assay for Inhibitors of the HIV-1 protein Vpr. S. pombe RE007 Vpr strain, BacTiter-Glo ATP luminescence, 24 h. Potency, µM (series often up to 92.2 µM), for the others: at the highest dose activity change, negative = less growth, hits mostly inhibitors. actives 0.21% (n = 360,000); active means well fitted falling curve with a large enough effect; inconclusive means small, poorly fitted or top-dose-only effect; inactive means no such curve, though single readings can be large or run the other way; further: potency means the concentration at half of the fitted maximal effect; on the % scale 0 is the no-effect control and ±100 the full control effect; nearly all actives have a fitted effect of over 50% in size
#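 Fission yeast RE007 carrying one integrated HIV-1 vpr copy, seeded at OD 0.01 in PMG+AL medium with 23 nL pinned compound. Grown 24 h at 30 degrees; viability read by BacTiter-Glo luminescence after 5 min.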
# LmPK inh: qHTS Assay for Inhibitors of Leishmania Mexicana Pyruvate Kinase (LmPK); Q27686; purified LmPK, Kinase-Glo ATP luminescence, 1 h; Potency, µM (titrated, usually from 57.5 µM), for inactives: at the highest dose activity change, negative = inhibition, usual class: inhibitors; actives 0.37% (n = 290,000); further: potency means the concentration at half of the fitted maximal effect; on the % scale 0 is the no-effect control and ±100 the full control effect
#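 ATP generated from ADP (0.1 mM) and PEP (0.5 mM) by 0.1 nM LmPK over 1 h at room temperature (pH 7.2 imidazole buffer) was detected by coupled luciferase luminescence. Values were normalized to uninhibited and no-enzyme wells.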
# An asterisk follows results filed as active; i = inactive; ? = inconclusive; . = not tested or not shown; ! = not confirmed by another sample; [ ] = another dose, or the depositor's remark. Unless noted, the call rests on the fitted dose curve; in most records, active means well fitted curve in the direction sought with a large enough effect; inconclusive means small, poorly fitted or top-dose-only effect, or another doubt; inactive means no such curve, though single readings can be large; an effect the other way counts as inactive or inconclusive.
SMILES,CHX counter,FBPA Giardia inh,Shiga inhibitor,TbPYK inhibitor,RE007 growth inh,LmPK inh
Cc1ccc(OCc2ccc(C(=O)N3CCCC3)o2)c([N+](=O)[O-])c1,17.7,7.9%,23.6,-0.1%,16.5%,0.3%
Cc1cc(C)cc(NC(=S)NCc2cccn2C)c1,-3.1,0.1%,-5.0,-2.9%,13.1%,2.2%
CCc1ccc(N/C(SCc2cccc(F)c2)=C(/C#N)C(=O)NCc2ccco2)cc1,21.0*,-10.2%,28.8,-5.9%,0.6%,0.0%
COc1ccc(-c2c(C)nn3c(C(F)(F)F)cc(-c4ccccc4)nc23)cc1OC,.,.,.,7.5%,.,.
C[C@]12CC[C@@H]3c4ccc(OC(=O)N(CCCl)CCCl)cc4CC[C@H]3[C@@H]1CC[C@@H]2OP(=O)(O)O,.,.,.,-6.9%,.,.
NCCC[C@@H](CC(=O)N[C@@H]1CCCC[C@H]1C(=O)N[C@H](CC(=O)N[C@@H](CCC(=O)O)CC(=O)O)Cc1c[nH]c2ccccc12)NC(=O)C[C@H](Cc1ccccc1)NC(=O)[C@@H]1CCCC[C@H]1N,.,-25.2%,.,.,.,.
Cc1cc(OCC(=O)N2CCOCC2)ccc1NC(=O)c1ccccc1C,20.6*,.,18.7,-4.4%,1.3%,-4.7%
CCOC(=S)SCc1cn2ccccc2n1,29.9*,?,42.3*,7.4%,i,1.1%
CCOC(=O)N1CCC(=NNC(N)=O)C1,.,.,.,2.7%,-14.4%,.
CCCN1C(=O)C2(c3ccccc31)c1c(oc3ccc(F)cc3c1=O)C(=O)N2CCCOC(C)C (configuration not stated),.,.,.,3.2%,.,.
O=S(=O)(Cc1ccccc1)N1CCc2ccccc21,13.1*,-16.1%,33.7*,.,.,-13.6%
O=C(Nc1ccccc1F)c1ccc(-c2ccccc2)s1,.,.,.,-8.4%,.,.
CCOc1ccc(Cl)cc1CNCCCSc1nnnn1C,.,.,.,0.5%,.,.
O=C(CNC(=O)c1ccccc1)OCCCOC(=O)CNC(=O)c1ccccc1,-3.4,.,-12.3,-10.4%,-0.2%,-5.7%
O=C(O)c1cc(-c2ccc(/C=N/N3C(=O)C4C5C=CC(CC5)C4C3=O)o2)ccc1Cl (configuration not stated),2.1,-5.4%,19.6,4.6%,-3.2%,-4.4%
COc1ccc(Nc2nnc(SC(C)C(=O)NC3CC3)s2)cc1 (configuration not stated),.,.,.,0.3%,-5.0%,.
NS(=O)(=O)c1ccc(NCC2COc3ccccc3O2)c([N+](=O)[O-])c1 (configuration not stated),15.9*,-0.7%,63.1,-1.9%,0.7%,1.0%
Nn1c(Cc2ccccc2)nc2ccccc2c1=O,.,.,.,2.2%,2.6%,.
O=C(CCl)Nc1ccccc1C(=O)Nc1ccc2c(c1)OCO2,57.5*,-15.6%,41.5*,1.5%,8.5%,8.0%
Cc1ccc(N/N=C(\C#N)C(=N)N2CCCCC2)cc1,46.3*,?,82.4*,5.5%,-17.2%,1.4%
COc1ccc(-c2nnc3n2N=C(c2ccccc2OC)CS3)c(OC)c1,-2.0,-1.9%,-9.6,.,.,.
Cc1ccc(N/C(SCc2ccccc2C)=C(/C#N)C(=O)NCc2ccco2)cc1C,15.9,-8.6%,10.5,13.4%,-3.7%,3.6%
CC(C)NC(=O)c1noc2cc([N+](=O)[O-])ccc12,12.4*,4.9%,103.8*,1.2%,-21.6%,-1.8%
O=S(=O)(Nc1cccc(-c2ccc(N3CCCCC3)nn2)c1)c1cccs1,.,.,.,1.8%,.,.
Cc1ccn2cc(CSc3ccccc3N)nc2c1,46.1*,0.8%,105.0*,-7.7%,-4.6%,4.5%
SMILES,CHX counter,FBPA Giardia inh,Shiga inhibitor,TbPYK inhibitor,RE007 growth inh,LmPK inh
CCN(CC)CCN(C(=O)c1ccc2ncsc2c1)c1nc2cc3c(cc2s1)OCO3,75.1*,-29.4%,125.4*,?,-8.6%,8.6%
CC1CC=CC2C1C(=O)N(Cc1ccccc1)C2c1cccc([N+](=O)[O-])c1 (configuration not stated),8.3,-0.1%,-2.4,.,.,.
COc1ccc(C2/C=C\CN(C(=O)c3ccc(C)cc3)CC(=O)N2Cc2ccc(F)cc2)cc1 (configuration not stated),82.0*!,2.7%,163.3*!,2.7%,5.1%,-2.5%
CCCc1nc2sc3c(N4CCC(C)CC4)ncnc3c2c2c1CCCC2,.,.,.,1.6%,.,.
CC(C)C(C)NC(=O)COc1ccc(OCc2ccccc2)cc1 (configuration not stated),18.7,2.1%,33.5,8.8%,-0.4%,7.7%
O=C(NCc1ccco1)c1ccc(C(F)(F)F)cc1,2.4,1.3%,12.7,1.4%,-1.8%,5.1%
COc1cccc(-c2cc(C(=O)NCc3cccs3)no2)c1,60.6*,-2.0%,104.2*,1.9%,-11.7%,1.6%
COc1ccc(CCNC(=O)c2cnc3ccccc3n2)cc1,14.5*,-2.5%,43.1,-3.3%,-2.0%,-0.3%
Cc1cc(NCCCn2ccnc2)n2ncc(-c3ccccc3)c2n1,9.1,3.5%,18.4,-12.3%,-7.7%,-3.8%
Oc1ccc(N=C/C=C/c2ccc(Br)cc2)cc1-c1nc2ccccc2s1,36.2*,?,40.3*,.,.,-12.5%
O=C(N/N=C/c1cccs1)c1cccc(S(=O)(=O)Nc2ccc(Cl)cc2)c1,1.5,6.3%,-3.3,0.3%,0.9%,0.0%
COc1cccc(-c2cc(C(F)(F)F)n3nc(N)nc3n2)c1,-1.2,0.1%,6.3,-7.5%,4.8%,-4.7%
CN(C)CCCNC(=O)C(=O)NCC(c1ccc2c(c1)OCO2)N1CCOCC1 (configuration not stated),.,.,.,5.2%,.,.
CCOc1ccc(CNC(=O)c2ccco2)cc1,20.4*,8.1%,40.2,2.6%,0.5%,-2.4%
CC(=O)Nc1ccc(NC(=O)CSc2nc3ccccc3o2)cc1,16.6*,3.8%,114.6*,0.8%,10.6%,1.3%
CO/N=C/C(NC(=O)c1ccc(C(F)(F)F)cc1)C(=O)OC (configuration not stated),23.2*,-15.6%,47.7,-5.4%,0.4%,-23.7%

# Assay outcomes (PubChem BioAssay)
